{"source": "the supplement of paper PMC8728848", "binders": {"B1": {"name": "SJCP3842 (Schistosoma japonicum) (protein)", "chain": "MFKMRIINLVNISTVLLLINLLQTKSRLVGKENGFMLTVSIYGAQLSDKMTSVPVSWTIDYEDPEKSAFKKLVTDSCDTFSEYVKSQIPKGSVDGQCTSHIFQRPGSGSGVSISLTLSFIYVDVTQPDTVALKTELEKHFANFVTIHSHKITQAQFRINQKAIVIPTGDKDAIDGSKWKIIAIIALVALAIVVIGGFIYICVK"}}, "assay_in_all_cases": "glycan array binding signal (z-score within array); higher = stronger binding", "settings_in_all_cases": "glycan notation: IUPAC condensed, linker removed", "key": {"[1]": {"biological_target": "Fuc(a1-2)Gal(b1-3)GalNAc(b1-4)[Neu5Ac(a2-3)]Gal(b1-4)Glc", "outline": "(§1)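 Negative Z-scores can be read as non-binding. The Z-score is calculated within each array and then averaged across arrays of one protein sequence at different concentrations or buffers and across linkers. Arrays, 3228 in all, were curated from the Consortium for Functional Glycomics database and kept only where the protein sequence was available.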"}, "[2]": {"biological_target": "Fuc(a1-2)[Gal(a1-3)]Gal(b1-4)GlcNAc(b1-2)Man", "outline": "as §1"}, "[3]": {"biological_target": "Fuc(a1-2)[Gal(a1-3)]Gal(b1-4)GlcNAc(b1-2)Man(a1-3)[Fuc(a1-2)[Gal(a1-3)]Gal(b1-4)GlcNAc(b1-2)Man(a1-6)]Man(b1-4)GlcNAc(b1-4)GlcNAc", "outline": "as §1"}, "[4]": {"biological_target": "Fuc(a1-2)[Gal(a1-3)]Gal(b1-4)GlcNAc(b1-3)GalNAc", "outline": "as §1"}, "[5]": {"biological_target": "Fuc(a1-2)[Gal(a1-3)]Gal(b1-4)[Fuc(a1-3)]GlcNAc", "outline": "as §1"}, "[6]": {"biological_target": "Fuc(a1-4)GlcNAc", "outline": "as §1"}, "[7]": {"biological_target": "Gal(a1-3)Gal(b1-3)GlcNAc(b1-2)Man(a1-3)[Gal(a1-3)Gal(b1-3)GlcNAc(b1-2)Man(a1-6)]Man(b1-4)GlcNAc(b1-4)GlcNAc", "outline": "as §1"}, "[8]": {"biological_target": "Gal(a1-3)Gal(b1-3)GlcNAc(b1-3)GalNAc", "outline": "as §1"}, "[9]": {"biological_target": "Gal(a1-3)Gal(b1-3)[Fuc(a1-4)]GlcNAc(b1-2)Man(a1-3)[Gal(a1-3)Gal(b1-3)[Fuc(a1-4)]GlcNAc(b1-2)Man(a1-6)]Man(b1-4)GlcNAc(b1-4)GlcNAc", "outline": "as §1"}, "[10]": {"biological_target": "Gal(a1-3)Gal(b1-4)GlcNAc(b1-2)Man", "outline": "as §1"}, "[11]": {"biological_target": "Gal(a1-3)Gal(b1-4)GlcNAc(b1-2)Man(a1-3)[Gal(a1-3)Gal(b1-4)GlcNAc(b1-2)Man(a1-6)]Man(b1-4)GlcNAc(b1-4)GlcNAc", "outline": "as §1"}, "[12]": {"biological_target": "Gal(a1-3)Gal(b1-4)GlcNAc(b1-6)GalNAc", "outline": "as §1"}, "[13]": {"biological_target": "Gal(a1-3)Gal(b1-4)[Fuc(a1-3)]GlcNAc", "outline": "as §1"}, "[14]": {"biological_target": "Gal(a1-4)Gal(b1-4)Glc", "outline": "as §1"}, "[15]": {"biological_target": "Gal(a1-4)Gal(b1-4)GlcNAc(b1-2)Man(a1-3)[Gal(a1-4)Gal(b1-4)GlcNAc(b1-2)Man(a1-6)]Man(b1-4)GlcNAc(b1-4)GlcNAc", "outline": "as §1"}, "[16]": {"biological_target": "Gal(a1-6)Glc", "outline": "as §1"}, "[17]": {"biological_target": "Gal(b1-3)GlcNAc(b1-3)Gal(b1-4)GlcNAc(b1-2)[Gal(b1-3)GlcNAc(b1-3)Gal(b1-4)GlcNAc(b1-6)]Man(a1-6)[Gal(b1-3)GlcNAc(b1-3)Gal(b1-4)GlcNAc(b1-2)Man(a1-3)]Man(b1-4)GlcNAc(b1-4)[Fuc(a1-6)]GlcNAc", "outline": "as §1"}, "[18]": {"biological_target": "Gal(b1-3)GlcNAc(b1-3)Gal(b1-4)GlcNAc(b1-3)Gal(b1-4)GlcNAc(b1-2)[Gal(b1-3)GlcNAc(b1-3)Gal(b1-4)GlcNAc(b1-3)Gal(b1-4)GlcNAc(b1-6)]Man(a1-6)[Gal(b1-3)GlcNAc(b1-3)Gal(b1-4)GlcNAc(b1-3)Gal(b1-4)GlcNAc(b1-2)Man(a1-3)]Man(b1-4)GlcNAc(b1-4)[Fuc(a1-6)]GlcNAc", "outline": "as §1"}, "[19]": {"biological_target": "Gal(b1-4)Gal", "outline": "as §1"}, "[20]": {"biological_target": "Gal(b1-4)Glc", "outline": "as §1"}, "[21]": {"biological_target": "Gal(b1-4)GlcNAc(b1-2)Man(a1-3)Man(b1-4)GlcNAc(b1-4)GlcNAc", "outline": "as §1"}, "[22]": {"biological_target": "Gal(b1-4)GlcNAc(b1-3)Gal(b1-4)GlcNAc", "outline": "as §1"}, "[23]": {"biological_target": "Gal3S(b1-4)[Fuc(a1-3)]Glc6S", "outline": "as §1"}, "[24]": {"biological_target": "Gal3S4S(b1-4)GlcNAc", "outline": "as §1"}, "[25]": {"biological_target": "Gal3S6S(b1-4)GlcNAc", "outline": "as §1"}, "[26]": {"biological_target": "Gal6S(b1-3)GlcNAc", "outline": "as §1"}, "[27]": {"biological_target": "GalNAc(b1-4)GlcNAc(b1-2)Man(a1-3)[GalNAc(b1-4)GlcNAc(b1-2)Man(a1-6)]Man(b1-4)GlcNAc(b1-4)GlcNAc", "outline": "as §1"}}, "note": "Only a selection was taken, and the strongest signals are over-represented in it overall.", "data": [{"binder": "B1", "values": [{"measurement": "glycan array binding signal (z-score)", "setting": "[1]", "result": 0.207}, {"measurement": "glycan array binding signal (z-score)", "setting": "[2]", "result": -1.05}, {"measurement": "glycan array binding signal (z-score)", "setting": "[3]", "result": 0.46}, {"measurement": "glycan array binding signal (z-score)", "setting": "[4]", "result": 0.343}, {"measurement": "glycan array binding signal (z-score)", "setting": "[5]", "result": 0.536}, {"measurement": "glycan array binding signal (z-score)", "setting": "[6]", "result": 4.44}, {"measurement": "glycan array binding signal (z-score)", "setting": "[7]", "result": 3.31}, {"measurement": "glycan array binding signal (z-score)", "setting": "[8]", "result": 0.153}, {"measurement": "glycan array binding signal (z-score)", "setting": "[9]", "result": 2.45}, {"measurement": "glycan array binding signal (z-score)", "setting": "[10]", "result": -1.09}, {"measurement": "glycan array binding signal (z-score)", "setting": "[11]", "result": -0.76}, {"measurement": "glycan array binding signal (z-score)", "setting": "[12]", "result": -0.327}, {"measurement": "glycan array binding signal (z-score)", "setting": "[13]", "result": 0.63}, {"measurement": "glycan array binding signal (z-score)", "setting": "[14]", "result": -1.04}, {"measurement": "glycan array binding signal (z-score)", "setting": "[15]", "result": 2.55}, {"measurement": "glycan array binding signal (z-score)", "setting": "[16]", "result": -1.59}, {"measurement": "glycan array binding signal (z-score)", "setting": "[17]", "result": 1.25}, {"measurement": "glycan array binding signal (z-score)", "setting": "[18]", "result": 1.37}, {"measurement": "glycan array binding signal (z-score)", "setting": "[19]", "result": -0.475}, {"measurement": "glycan array binding signal (z-score)", "setting": "[20]", "result": -1.59}, {"measurement": "glycan array binding signal (z-score)", "setting": "[21]", "result": -0.919}, {"measurement": "glycan array binding signal (z-score)", "setting": "[22]", "result": -0.05}, {"measurement": "glycan array binding signal (z-score)", "setting": "[23]", "result": 2.61}, {"measurement": "glycan array binding signal (z-score)", "setting": "[24]", "result": -0.987}, {"measurement": "glycan array binding signal (z-score)", "setting": "[25]", "result": 2.36}, {"measurement": "glycan array binding signal (z-score)", "setting": "[26]", "result": -0.626}, {"measurement": "glycan array binding signal (z-score)", "setting": "[27]", "result": 0.2}]}]}
